Bioassay records as filed in PubChem.
An excerpt weighted towards active compounds, which were near 11% of everything screened.
HPGD inh: blocks human HPGD enzyme activity; P15428; purified HPGD, NADH fluorescence kinetic, PGE2 substrate; Potency, µM, most hits filed as inhibitors; 150,000 compounds, 4.3% hits; active means well fitted inhibition curve with a large enough effect, not every such curve was filed as active; inconclusive means small, poorly fitted or top-dose-only effect, or another doubt; inactive means no such curve, though single readings can be large or run the other way
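NADH formation kinetics: reaction with 30 uM PGE2 and 1 mM NAD+ (final), 20 nM enzyme, Tris-HCl pH 8 with Tween 20, after 15 min compound preincubation at room temperature. Fluorescence change, last versus first of five reads.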
ALOX12 inhib: inhibitors of human 12-lipoxygenase (ALOX12); P18054; purified 12-hLO, xylenol orange hydroperoxide absorbance; Potency, µM (highest dose often 57.1 µM), most hits filed as inhibitors; 150,000 compounds, 0.12% hits; AID 1452; further: nearly all actives have a fitted effect of over 55% in size
Target sequence (P18054 whole entry, looked up): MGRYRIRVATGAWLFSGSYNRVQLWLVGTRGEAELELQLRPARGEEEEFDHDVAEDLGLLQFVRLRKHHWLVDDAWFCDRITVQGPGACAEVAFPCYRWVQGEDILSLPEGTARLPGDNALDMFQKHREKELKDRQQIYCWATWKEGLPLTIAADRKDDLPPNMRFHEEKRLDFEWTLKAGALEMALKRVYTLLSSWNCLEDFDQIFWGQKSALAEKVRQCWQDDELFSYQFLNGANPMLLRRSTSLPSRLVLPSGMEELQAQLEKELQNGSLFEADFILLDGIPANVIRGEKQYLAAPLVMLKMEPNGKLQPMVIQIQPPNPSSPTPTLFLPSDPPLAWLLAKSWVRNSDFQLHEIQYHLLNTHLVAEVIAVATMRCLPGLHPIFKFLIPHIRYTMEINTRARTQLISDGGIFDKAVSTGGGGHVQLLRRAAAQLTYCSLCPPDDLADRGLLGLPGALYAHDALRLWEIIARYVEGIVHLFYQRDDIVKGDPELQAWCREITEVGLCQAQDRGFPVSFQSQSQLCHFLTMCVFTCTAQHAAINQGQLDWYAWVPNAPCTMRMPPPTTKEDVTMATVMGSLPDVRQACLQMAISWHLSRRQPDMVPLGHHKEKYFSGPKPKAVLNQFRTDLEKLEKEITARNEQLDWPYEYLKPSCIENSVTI
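Xylenol orange chromogenic assay: hydroperoxide from 12hLO oxidises Fe(II), giving red-shifted Fe(III)-XO absorbance. Conditions: 150 nM enzyme, 40 uM arachidonic acid, 25 mM Hepes pH 7.0, 0.01% Triton X-100, 30 min, room temperature.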
IMPase inh: membrane-permeable compound that blocks inositol monophosphatase; P97697; CHO-M1 cells, IP1 accumulation, HTRF TR-FRET ratio; inhibition (IP1 accumulation), % at 46.1 µM; 120,000 tested, under 10 active; active means well fitted curve in the direction sought with a large enough effect in the signal ratio, not every such curve was filed as active; inconclusive means small, poorly fitted or top-dose-only effect, or a change in a side signal; inactive means no such curve, though single readings can be large or run the other way; the % refers to the signal ratio;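 further: cells stimulated with carbachol in lithium chloride buffer; higher means more IMPase inhibition seen as more IP1 and lower FRET ratio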
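In this qHTS, compounds (final up to 46 uM) act on CHO-M1 cells that are then activated through the M1 receptor with carbachol, in pH 7.4 buffer containing 50 mM LiCl, for 30 min. IP1 accumulation is quantified by the IP-One immunoassay.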
PNC inhibitor: perinucleolar compartment assembly inhibition; PC3M PTB-GFP, PNC prevalence imaging, 16 h; active compounds read low; activity change (PNC), negative = inhibition, % at 10 µM; 140,000 compounds, 3.1% hits; AID 2417;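 active means readout at or below -70, meaning at least 70% loss of cells showing the perinucleolar compartment, a nuclear body marking cancer cells; inconclusive means readout between -30 and a set limit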
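Compounds are pinned in duplicate onto adhered PC3M cells stably expressing GFP-tagged PTB and incubated 16 h at 37 C. Cells are then fixed, nuclei stained with Hoechst, and PNC-positive cells counted.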
IMPase Li cell: IMPase inhibition in cells with lithium potentiation; 210,000 compounds, 0.35% hits; Potency, µM (highest dose often 59.4 µM), actives largely listed as inhibitors; CHO-M1 cells, IP1 TR-FRET (IP-One), carbachol + lithium;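 further: IP1 builds up when IMPase is blocked and the TR-FRET signal falls; nearly all actives have a fitted effect of over 50% in size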
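CHO cells stably expressing M1 receptor (2000/well) were cultured 16–30 h, then exposed to compounds with a small lithium addition for 30 min at 37C. IP1 was measured by TR-FRET competition; AC50 from Hill fits.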
ALDH1A1 inh: blocks purified human ALDH1A1 activity; Potency, µM (doses to about 75.3 µM), most hits filed as inhibitors; AID 1030; 220,000 compounds, 7.3% hits; Purified ALDH1A1, NADH fluorescence, propionaldehyde substrate; P00352; active means well fitted inhibition curve with a large enough effect, not every such curve was filed as active; inconclusive means small, poorly fitted or top-dose-only effect, or another doubt; inactive means no such curve, though single readings can be large or run the other way
Hits are given with their value; . = inactive; ? = inconclusive; / = not tested or not shown; [ ] = dose if it differs, or a comment. Unless noted, the call rests on the fitted dose curve; in most records, active means well fitted curve in the direction sought with a large enough effect; inconclusive means small, poorly fitted or top-dose-only effect, or another doubt; inactive means no such curve, though single readings can be large; an effect the other way counts as inactive or inconclusive.

SMILES	HPGD inh	ALOX12 inhib	IMPase inh	PNC inhibitor	IMPase Li cell	ALDH1A1 inh
C[C@@H]1CC2(OC[C@]3(C)O[C@H]23)O[C@H]2C[C@@]3(C)[C@@H]4CC[C@H]5C(C)(C)C(O[C@@H]6OC[C@@H](O)[C@H](O)[C@H]6O)CC[C@@]56C[C@@]46CC[C@]3(C)[C@@H]12 (stereo partly drawn)	.	.	/	/	.	.
COc1ccc(O)c(/C=c2/sc3nc4cc(C)c(C)cc4n3c2=O)c1	7.9µM	.	.	?	.	?
CCc1ccc(OCC(=O)N(C)CCC#N)c(Br)c1	.	.	.	-91	.	.
Cc1ccc(N/N=C/c2c(C)c(C#N)c(=O)n(C)c2O)cc1C	/	/	/	/	.	0.794µM
COCCCN1C(=O)C(O)=C(C(=O)c2ccc(C)o2)C1c1cccc(Br)c1 (stereo not drawn)	.	.	?	.	10µM	.
COCCNC(=O)C1(C)C=CCN1C(C)=O (stereo not drawn)	.	.	/	/	.	.
COc1ccc(Nc2cc(C)nc3ncnn23)c(OC)c1	15.8µM	.	.	?	.	.
O=C1C=CC2=C3c4cc(O)c(O)cc4C[C@]3(O)COC2=C1	16µM	.	/	/	.	.
CCCCCCCCCCCCCCC[C@H](O)[C@H](N)CO	.	.	.	/	.	.
CCOc1ccc(Br)cc1S(=O)(=O)Nc1cccc(S(=O)(=O)N(C)c2ccccc2)c1	.	.	/	.	.	?
Cc1cnc(C(=O)OCC(=O)c2csc(N3CCCCC3)n2)cn1	?	.	.	.	.	17.8µM
O=C1NC(=O)C(Nc2cccc3ccccc23)S1 (stereo not drawn)	?	.	.	.	.	.
O=C(CCn1c(=O)c2ccccc2n(CC(=O)Nc2cccc(F)c2)c1=O)NCCc1ccccc1	/	/	.	/	/	/
COc1cc(O)oc1C=Nc1ccccc1	.	.	.	.	.	20µM
Cc1ccc(C)c(Cc2c(C)nc3c(C(=O)NCc4ccc5c(c4)OCO5)cnn3c2C)c1	?	.	.	-92	.	?
COc1ccc(/C=C/C(=O)NCCSCc2ccco2)cc1	14µM	.	/	.	.	?
S=C(c1ccc(-c2ccc(Cl)c(Cl)c2)o1)N1CCOCC1	25µM	.	.	.	.	8.9µM
CCCN1C(=O)/C(=C/c2ccc(C)o2)NC1=S	/	/	/	/	.	7.1µM
CCCCOC(=O)c1ccc(NC(=O)/C(C#N)=C/c2ccc(C)o2)cc1	/	/	.	/	/	/
Cc1ccccc1Cn1cnc2c(nnn2Cc2ccc(F)cc2)c1=O	.	.	.	?	.	.
Cc1c(C(=O)N2CCCCC2)nnn1-c1nonc1N	15.8µM	.	.	?	.	7.94µM
CC(C)(C)[C@H]1C=C(C(N)=O)O[C@@H](OCc2ccc(CO)cc2)C1	/	/	/	/	.	.
O=C(c1c[nH]c(C(=O)C(Cl)(Cl)Cl)c1)c1ccccc1Br	/	/	/	/	.	1.78µM
C=C(C)CNC(=O)CCc1nnc(C2(c3ccc(Cl)cc3)CCC2)o1	/	/	/	/	.	.
COCCN(C(=O)Cc1cccs1)C(C(=O)NCc1ccc(OC)cc1)c1ccc(OC)cc1 (stereo not drawn)	.	.	.[1.84 µM]	.	.	2.2µM
SMILES	HPGD inh	ALOX12 inhib	IMPase inh	PNC inhibitor	IMPase Li cell	ALDH1A1 inh
COc1cccc(NS(=O)(=O)c2ccc3c(c2)C2C=CCC2C(c2ccc(C(=O)O)cc2)N3)c1 (stereo not drawn)	.	.	/	.	.	20µM
CCN(CC)S(=O)(=O)c1ccc(N2CCCC2)c(NS(=O)(=O)c2ccc([N+](=O)[O-])cc2)c1	/	.	.	.	/	2µM
Cc1ccc(S(=O)(=O)N(C)Cc2ccc(C(=O)NN=C(CC(C)C)CC(C)C)cc2)cc1	.	.	/	.	.	7.08µM
Cc1ccc(S(=O)(=O)OCC(=O)O)cc1	.	.[11.4 µM]	/	/	.	.[13.5 µM]
O=C(CSc1nnnn1C1CCCCC1)Nc1ccc(F)cc1	/	/	/	/	.	?
Cn1c(CNC(=O)c2ccc(F)cc2)nc2ccccc21	.	.	.	.	.	.
COc1ccc(S(=O)(=O)N(CC(=O)Nc2cc(C)cc(C)c2)c2ccc(Cl)cc2)cc1	/	/	.	/	/	/
CC(C)Cc1nc(SCc2cccnc2)c2c(=O)n(C)c(=O)n(C)c2n1	/	/	/	/	.	7.08µM
Cc1ccc2ccc(S(=O)(=O)n3nc(C)cc3C)cc2c1	?	.	.	.	.	0.89µM
Nn1cc(Br)c(=O)[nH]c1=O	/	/	/	/	.	.
N.N.O=C(O)C1(C(=O)O)CCC1.[Pt]	?	.	.	/	.	?
COc1ccc(-c2nc3cnc(Nc4cccc(OC)c4)nc3n(C3CC3)c2=O)cc1	/	/	/	/	.	.
Cc1cc(C)c(NC(=O)CN2CCC(NC(=O)NC3CCCCC3)CC2)c(C)c1	/	/	/	/	.	.
Nc1ncnc2c1ncn2[C@@H]1O[C@@H](C(=O)NC2CC2)[C@H](O)[C@@H]1O	/	.	.	/	/	/
Nc1cc([N+](=O)[O-])ccc1O	.	.	?	.	.	.
CCCOCC1CC(CCc2nc(=S)[nH][nH]2)C(=O)O1 (stereo not drawn)	.	.	/	.	.	.
CCCCC(=O)N1CCN(c2ccc(OC)cc2[N+](=O)[O-])CC1	14µM	.	/	.	.	?
CCn1c(SCC(=O)NCc2ccco2)nnc1-c1ccncc1	/	/	/	/	.	.
NC(=O)COC(=O)CCSc1ccc(Cl)cc1	/	/	/	/	.	.
O=C1CC(Cc2ccccc2)C(=O)N1Cc1ccco1 (stereo not drawn)	.	.	.	.	.	2.82µM
COc1ccc(/C=C2\NC(=S)N(CC3CCCO3)C2=O)c(OC)c1 (stereo not drawn)	.	.	.	.	.	1.26µM
CCOC(=O)c1c(C)c(C(=O)NCc2ccc3c(c2)OCO3)c(C)n1CC	.	.	/	.	.	?
CCOC(=O)C1CCN(C(c2cc3ccc(C)c(C)c3[nH]c2=O)c2nnnn2C2CCCCC2)CC1 (stereo not drawn)	.	.	.	.	.	20µM
C=CCn1c(SCc2c(C(=O)OC)sc(N)c2C(=O)OC)nnc1-c1ccc(Br)cc1	?	.	.	?	.	25.1µM
O=C(CN1CCN(c2ccc(Cl)cc2)CC1)c1ccc2c(c1)OCO2	.	.	.	.	.	8.9µM
SMILES	HPGD inh	ALOX12 inhib	IMPase inh	PNC inhibitor	IMPase Li cell	ALDH1A1 inh
O=C(OCc1cncs1)c1cccs1	/	/	/	/	.	.
N/C(=N\O)c1ccncc1	/	/	/	/	/	.
O=C(Nc1ccccc1)N(O)c1ccc(Cl)cc1	.	.	.	.	.	1µM
Cc1cc(C(=O)COC(=O)c2cccn2C)c(C)n1Cc1ccco1	/	/	/	/	.	25µM
Cc1nn(CC#N)c(=O)n1-c1ccc(F)cc1	.	.	?	.	.	.
CCCCNC(=S)N1CCN(Cc2ccc3c(c2)OCO3)CC1	/	/	/	/	.	?
